A selection: hits, their analogues and other compounds. The true share with any hit is near 7%.
KAT2A inh – GCN5L2 (KAT2A) acetyltransferase inhibition. Q92830. GCN5L2 HAT assay, ThioGlo1 CoA-SH fluorescence. Potency, µM (highest dose often 58.9 µM), usual class: inhibitors. hit rate 0.21% among 390,000
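qHTS, 1536-well. 20nM enzyme, pH 7.5 HEPES/EDTA/Tween-20 buffer; 15 min compound preinc., RT. Start: 75uM H3(1-25), 70uM AcCoA, 50uM ThioGlo1. Read Ex340/Em540 at t=0 (autofluorescence flag) and t=20 min.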
JMJD2A Tudor – blocks the human JMJD2A Tudor domain; AlphaScreen JMJD2A-Tudor / H3K4me3 peptide binding; Potency, µM (top dose mostly 114 µM), usual class: inhibitors; hit rate 4.4% among 390,000; AID 504339; further: nearly all actives have a fitted effect of over 50% in size
Target sequence (O75164 whole entry, looked up, the tested form may be a part): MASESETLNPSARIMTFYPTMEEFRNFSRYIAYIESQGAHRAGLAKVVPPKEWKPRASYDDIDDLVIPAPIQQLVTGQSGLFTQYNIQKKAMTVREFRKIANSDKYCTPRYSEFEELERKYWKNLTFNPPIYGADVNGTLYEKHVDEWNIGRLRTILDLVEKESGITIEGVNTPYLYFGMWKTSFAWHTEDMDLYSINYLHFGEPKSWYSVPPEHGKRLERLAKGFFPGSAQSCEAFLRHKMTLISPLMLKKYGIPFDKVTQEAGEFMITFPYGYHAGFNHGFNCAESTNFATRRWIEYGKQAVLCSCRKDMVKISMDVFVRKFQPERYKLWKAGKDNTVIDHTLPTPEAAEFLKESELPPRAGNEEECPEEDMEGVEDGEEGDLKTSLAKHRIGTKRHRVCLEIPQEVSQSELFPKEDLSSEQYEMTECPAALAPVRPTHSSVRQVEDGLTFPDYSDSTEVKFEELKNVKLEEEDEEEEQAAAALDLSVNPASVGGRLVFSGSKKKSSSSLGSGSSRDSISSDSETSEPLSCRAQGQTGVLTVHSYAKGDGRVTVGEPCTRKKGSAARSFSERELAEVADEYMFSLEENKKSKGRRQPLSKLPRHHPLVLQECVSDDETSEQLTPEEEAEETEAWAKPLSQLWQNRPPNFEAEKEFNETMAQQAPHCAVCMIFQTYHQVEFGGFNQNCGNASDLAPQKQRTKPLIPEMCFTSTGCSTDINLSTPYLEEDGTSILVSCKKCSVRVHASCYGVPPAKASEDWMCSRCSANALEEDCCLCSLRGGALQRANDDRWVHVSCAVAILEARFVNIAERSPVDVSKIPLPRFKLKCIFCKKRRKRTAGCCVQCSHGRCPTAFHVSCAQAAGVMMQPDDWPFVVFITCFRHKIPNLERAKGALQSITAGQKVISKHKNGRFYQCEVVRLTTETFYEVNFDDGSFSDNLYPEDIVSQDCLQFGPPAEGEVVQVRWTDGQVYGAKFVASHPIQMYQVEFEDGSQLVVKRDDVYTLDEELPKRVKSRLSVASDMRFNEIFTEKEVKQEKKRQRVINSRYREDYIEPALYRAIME
HP1b binding inh – blocks HP1-beta chromodomain binding to methylated histone tails; P83916; AlphaScreen HP1-beta / biotin-H3K9me3 peptide binding; Potency, µM (series often up to 114 µM), hits mostly inhibitors; hit rate 0.56% among 390,000; AID 540317; further: nearly all actives have a fitted effect of over 70% in size
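HP1-beta protein (50 nM final) preincubated 30 min at room temperature with biotinylated H3(1-18)K9me3 peptide (50 nM) in PBS pH 7.4, 0.01% Tween-20, then compound added for 30 min. AlphaScreen streptavidin donor/nickel chelate acceptor beads (10 ug/mL final), 30 min dark, luminescence read.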
PI5P4K alpha inh – inhibitors of human PI5P4K alpha; hit rate 1.2% among 330,000; P48426; AID 652105; PI5P4Kalpha enzyme, ADP-Glo luminescence, 60 min; active compounds read low; max response, %; active means max response of -50% or lower; inconclusive means between -30% and -50%; inactive means -30% or higher; further: value at the top dose of about 77 µM
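Quantitative HTS of the MLSMR library against PI5P4Kalpha with substrate. ATP added last at 5 microM final; room temperature, 60 minutes. Remaining ATP depleted, ADP converted and read as luminescence.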
PLK1 PBD inh – blocks phosphopeptide binding to human PLK1 polo-box domain; Plk1 PBD binding of FITC phosphopeptide, fluorescence polarization; P53350; Potency, µM, actives largely listed as inhibitors; hit rate 2.8% among 360,000; further: series mostly up to about 57 µM; nearly all actives have a fitted effect of over 65% in size
BAZ2B inh – blocks human BAZ2B; Q9UIF8; AlphaScreen BAZ2B-H3K14Ac peptide displacement; Potency, µM (titrated, usually from 114 µM), usual class: inhibitors; hit rate 4.4% among 360,000; AID 504333; further: nearly all actives have a fitted effect of over 60% in size
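AlphaScreen displacement: compounds (up to 110uM) incubated 30 min at room temperature with a preformed 50 nM BAZ2B/50 nM biotinylated H3K14Ac peptide complex in PBS pH 7.4 with Tween-20. Donor and acceptor beads at 10 ug/mL final added, 20 min light-protected before reading.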
Hits are given with their value; [ ] = another dose, or the depositor's remark. Unless noted, the call rests on the fitted dose curve; in most records, active means well fitted curve in the direction sought with a large enough effect; inconclusive means small, poorly fitted or top-dose-only effect, or another doubt; inactive means no such curve, though single readings can be large; an effect the other way counts as inactive or inconclusive.

CC1CCC(=NNc2ccc(C(F)(F)F)cc2[N+](=O)[O-])CC1 (stereo not drawn) was read as KAT2A inh inactive, JMJD2A Tudor 40µM, HP1b binding inh inconclusive, PI5P4K alpha inh inactive, PLK1 PBD inh inactive and BAZ2B inh 10µM.
For Cc1c2cccn2cc[n+]1C the results were KAT2A inh inactive, JMJD2A Tudor 45µM, HP1b binding inh inactive, PI5P4K alpha inh inactive, PLK1 PBD inh inactive and BAZ2B inh inactive.
Screening Cc1ccc(S(=O)(=O)NC(C)C(=O)Nc2cccc([N+](=O)[O-])c2)cc1 (stereo not drawn) returned KAT2A inh inactive, JMJD2A Tudor inactive, HP1b binding inh inactive, PI5P4K alpha inh inactive, PLK1 PBD inh inactive and BAZ2B inh inactive.
Screening COc1ccccc1NC(=O)/C(C#N)=C/c1cccn1C returned JMJD2A Tudor inactive, HP1b binding inh inactive, PI5P4K alpha inh inactive and PLK1 PBD inh inactive.
`O=C(CSc1nnc(NC(=O)C2CC(=O)N(c3ccc(F)cc3)C2)s1)NCC1CCCO1` (stereo not drawn) gave KAT2A inh inconclusive, JMJD2A Tudor inactive, HP1b binding inh inactive, PI5P4K alpha inh inactive, PLK1 PBD inh inactive and BAZ2B inh inactive.
Screening COc1cccc(NS(=O)(=O)c2ccc3[nH]cc(C(=O)NCCc4ccccc4)c(=O)c3c2)c1 returned KAT2A inh inactive, JMJD2A Tudor inactive and HP1b binding inh inactive.
Screening COC1=C(Nc2ccc(O)cc2)C(=O)c2ccccc2C1=O returned KAT2A inh inactive, JMJD2A Tudor 45µM, HP1b binding inh 50µM, PI5P4K alpha inh inactive, PLK1 PBD inh inactive and BAZ2B inh 40µM.
Screening CCc1nnc(SCC(=O)Nc2ccc(C(C)=O)cc2)nc1CC returned KAT2A inh inactive, JMJD2A Tudor inactive, HP1b binding inh inactive, PI5P4K alpha inh inactive, PLK1 PBD inh inactive and BAZ2B inh 56µM.
Screening Cn1c(=O)n(C)c2cc(/C=N/NC(=O)c3ccc(Cl)cc3)ccc21 returned KAT2A inh inactive, JMJD2A Tudor inactive[11.4 µM], HP1b binding inh inactive, PI5P4K alpha inh inactive, PLK1 PBD inh 30µM and BAZ2B inh inactive.
`CC(C)COc1ccc(C(=O)N(Cc2ccc(N(C)C)cc2)Cc2ccco2)cc1` gave KAT2A inh inactive, JMJD2A Tudor 14µM, HP1b binding inh inactive and BAZ2B inh 13µM.
For COc1ccc(-n2c(=S)[nH]c3ccccc32)cc1 the results were KAT2A inh inactive, JMJD2A Tudor 40µM, HP1b binding inh inactive, PI5P4K alpha inh inactive, PLK1 PBD inh inconclusive and BAZ2B inh inconclusive.
`O=C(COCc1cc(-c2ccc3c(c2)OCO3)on1)Nc1cccnc1Cl` gave KAT2A inh inactive, JMJD2A Tudor inactive, HP1b binding inh inactive, PI5P4K alpha inh inactive, PLK1 PBD inh inactive and BAZ2B inh inactive.
For CSc1cccc(NC(=O)C2C3C=CC4(O3)C2C(=O)N(CCN2CCOCC2)C4C(=O)NC2CCCCC2)c1 (stereo not drawn) the results were KAT2A inh inactive, JMJD2A Tudor inactive, HP1b binding inh inactive, PI5P4K alpha inh inactive, PLK1 PBD inh inactive and BAZ2B inh inactive.
For CC1(C)CC(=O)C(c2ccccc2)(c2ccccc2)C(=O)C1 the results were JMJD2A Tudor inactive, HP1b binding inh inactive, PI5P4K alpha inh inactive and PLK1 PBD inh inactive.
`COc1ccc(Br)cc1CNc1ccc2[nH]c(=O)[nH]c2c1` gave KAT2A inh inactive, JMJD2A Tudor 50.1µM, HP1b binding inh inconclusive, PI5P4K alpha inh inactive, PLK1 PBD inh inactive and BAZ2B inh 39.8µM.
For Cc1sc2ncnc(N/N=C/c3ccccc3O)c2c1C the results were KAT2A inh inactive, JMJD2A Tudor inconclusive, HP1b binding inh inactive, PI5P4K alpha inh inactive, PLK1 PBD inh inactive and BAZ2B inh 35µM.
Screening O=C(CCSc1ccc(Cl)cc1)c1ccco1 returned KAT2A inh inactive, JMJD2A Tudor inactive, HP1b binding inh inactive, PI5P4K alpha inh inactive, PLK1 PBD inh inconclusive and BAZ2B inh inactive.
CCc1c(C(C)S(=O)(=O)c2ccc(C)cc2)[nH]c(=O)n1-c1ccc(OC(F)(F)F)cc1 (stereo not drawn) was read as KAT2A inh inactive, JMJD2A Tudor inactive, HP1b binding inh inactive, PI5P4K alpha inh inactive, PLK1 PBD inh 27µM and BAZ2B inh inactive.
For c1coc(CNC2C3CC4CC(C3)CC2C4)c1 (stereo not drawn) the results were KAT2A inh inactive, JMJD2A Tudor inactive, HP1b binding inh inactive, PLK1 PBD inh inactive and BAZ2B inh inactive.
For CCC(=O)c1ccc(OCC(=O)OCC(=O)NCC2CCCCC2)cc1 the results were KAT2A inh inactive, JMJD2A Tudor inactive, HP1b binding inh inconclusive, PI5P4K alpha inh inactive, PLK1 PBD inh inactive and BAZ2B inh inactive.
For Cc1ccc2cccc(NC(=O)COc3ccccc3[N+](=O)[O-])c2n1 the results were KAT2A inh inactive, JMJD2A Tudor inactive, HP1b binding inh inactive and BAZ2B inh inactive.
Screening CC(=O)c1ccc(NC(=O)CCn2cccn2)cc1 returned KAT2A inh inactive, JMJD2A Tudor inactive, HP1b binding inh inactive and BAZ2B inh inactive.
Screening CCN(c1ccccc1)S(=O)(=O)c1ccc(Cl)c(NC(=O)COC(=O)c2ccc(O)cc2)c1 returned KAT2A inh inactive, JMJD2A Tudor inactive, HP1b binding inh inconclusive, PI5P4K alpha inh inactive, PLK1 PBD inh inactive and BAZ2B inh inactive.
For O=C(O)c1cc(NN=Nc2cccc(S(=O)(=O)O)c2)cc([N+](=O)[O-])c1 the results were KAT2A inh inactive, JMJD2A Tudor inactive, HP1b binding inh inactive, PI5P4K alpha inh -55, PLK1 PBD inh inactive and BAZ2B inh inactive.
For C=CCN=c1scc(-c2ccco2)n1/N=C/c1ccc(O)c(O)c1O the results were KAT2A inh inactive, JMJD2A Tudor 50µM, HP1b binding inh 14µM, PI5P4K alpha inh -73, PLK1 PBD inh 7.5µM and BAZ2B inh 13µM.
CC1=C(C(=O)NCc2ccc(Cl)cc2)C2(CCCCC2)OC1=O was read as KAT2A inh inactive, JMJD2A Tudor inactive, HP1b binding inh inactive and BAZ2B inh inactive.
S=C(c1cn(CCOc2ccccc2)c2ccccc12)N1CCCC1 was read as KAT2A inh inactive, JMJD2A Tudor inactive, HP1b binding inh inactive, PI5P4K alpha inh inactive, PLK1 PBD inh inconclusive and BAZ2B inh inactive.
`Cc1ccc(NC(=O)CN2C(=O)S/C(=C\c3ccc(-c4cccc(C(=O)O)c4C)o3)C2=O)cc1C` gave KAT2A inh inactive, JMJD2A Tudor 17.8µM, HP1b binding inh 35.5µM, PI5P4K alpha inh inconclusive, PLK1 PBD inh 18.9µM and BAZ2B inh 15.8µM.
O=c1ccc2cc(S(=O)(=O)Nc3ccc(OC(F)(F)F)cc3)ccc2[nH]1 was read as KAT2A inh inactive, JMJD2A Tudor inconclusive, HP1b binding inh inactive and BAZ2B inh inactive.
For CCc1ccccc1NC(=O)CN1CCN(C(=O)CNC(=O)c2ccc(-c3ccccc3)cc2)CC1 the results were KAT2A inh inactive, JMJD2A Tudor inactive, HP1b binding inh inactive, PI5P4K alpha inh inactive, PLK1 PBD inh inactive and BAZ2B inh inactive.
Screening C#CCOCCOCCOCCNc1nc(N2CCN(C(=O)C([C@@H](C)CC)n3cc(C(N)COC(=O)C(F)(F)F)nn3)CC2)nc(N2CCN(C(=O)[C@H](CCC(=O)O)n3cc(C(N)CC(C)C)nn3)CC2)n1 (stereo partly drawn) returned JMJD2A Tudor 63µM, HP1b binding inh inactive, PI5P4K alpha inh inactive and PLK1 PBD inh inactive.
`CN(C)C=Nc1ccccc1C1C=NNC1=O` (stereo not drawn) gave KAT2A inh inactive and BAZ2B inh inactive.
